HPGD block: qHTS Assay for Inhibitors of HPGD (15-Hydroxyprostaglandin Dehydrogenase). purified HPGD, NADH fluorescence kinetic, PGE2 substrate. Potency, µM, without a hit: at the highest dose activity change, negative = inhibition, usual class: inhibitors. AID 894, 2007. 15-hydroxyprostaglandin dehydrogenase [NAD(+)] (Homo sapiens), P15428. 150,000 compounds, 4.3% hits; further: potency means the concentration at half of the fitted maximal effect
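20 nM HPGD preincubated 15 min at room temperature with compound in 50 mM Tris-HCl pH 8, 0.01% Tween 20. Started with 1 mM NAD+ and 30 uM prostaglandin E2; NADH fluorescence (360/450 nm) read 5 times over 30-s intervals, last minus first.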
ALDH1A1 block: qHTS Assay for Inhibitors of Aldehyde Dehydrogenase 1 (ALDH1A1). Purified ALDH1A1, NADH fluorescence, propionaldehyde substrate. Aldehyde dehydrogenase 1A1 (Homo sapiens), P00352. 220,000 compounds, 7.3% hits. Potency, µM (series often up to 75.3 µM), inactives show top-dose activity, negative = inhibition, hits mostly inhibitors;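 further: potency means the concentration at half of the fitted maximal effect; plate controls were no enzyme wells and a reference inhibitor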
Target sequence (P00352 whole entry, looked up): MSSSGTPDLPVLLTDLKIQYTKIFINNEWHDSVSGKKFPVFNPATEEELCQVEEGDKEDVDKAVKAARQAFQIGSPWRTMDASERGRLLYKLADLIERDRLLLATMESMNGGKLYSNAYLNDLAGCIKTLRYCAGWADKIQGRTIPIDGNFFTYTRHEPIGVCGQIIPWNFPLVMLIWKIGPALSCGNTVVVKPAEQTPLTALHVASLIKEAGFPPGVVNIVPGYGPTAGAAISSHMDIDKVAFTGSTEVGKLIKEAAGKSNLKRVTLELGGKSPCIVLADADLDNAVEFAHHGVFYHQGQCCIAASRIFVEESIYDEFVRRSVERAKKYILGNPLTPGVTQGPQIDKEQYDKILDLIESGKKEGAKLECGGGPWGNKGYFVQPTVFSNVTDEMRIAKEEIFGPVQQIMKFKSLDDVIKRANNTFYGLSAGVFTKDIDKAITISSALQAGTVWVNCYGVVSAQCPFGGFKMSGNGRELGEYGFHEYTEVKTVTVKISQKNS
Luc counter: Counterscreen for Luciferase (Kinase-Glo TM) Inhibition. Luciferin 4-monooxygenase (Photuris pensylvanica), Q27757. Kinase-Glo luciferase, ATP luminescence, 8 min. Potency, µM (series often up to 38.3 µM), for the others: at the highest dose activity change, negative = inhibition, hits mostly inhibitors. 200,000 compounds, 0.28% hits; active means well fitted inhibition curve with a large enough effect; inconclusive means small, poorly fitted or top-dose-only effect; further: potency means the concentration at half of the fitted maximal effect; nearly all actives have a fitted effect of over 60% in size
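Kinase-Glo luciferase light output from ATP and luciferin was measured with 10 uM ATP, within the enzyme's linear range. Buffer: 50 mM imidazole pH 7.2, 50 mM KCl, 7 mM MgCl2, 0.01% Tween 20, 0.05% BSA; luminescence read after 8 min at ambient temperature.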
PNC inhibitor: High Content Assay for Compounds that inhibit the Assembly of the Perinucleolar Compartment. PC3M PTB-GFP, PNC prevalence imaging, 16 h; active compounds read low. activity change (PNC), negative = inhibition, % at 10 µM. 140,000 compounds, 3.1% hits. AID 2417, 2010;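 active means readout at or below -70, meaning at least 70% loss of cells showing the perinucleolar compartment, a nuclear body marking cancer cells; inconclusive means readout between -30 and a set limit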;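 further: plate controls were DMSO wells for no effect and camptothecin positive control wells for full effect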
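Read-out is percentage of cells bearing a perinucleolar compartment, from automated 20x imaging of fixed, Hoechst-stained PC3M PTB-GFP cells. Cells were seeded 4 h, then exposed 16 h to compound (23 nl of library stock) in duplicate plates.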
LMNA splice mod: qHTS Assay for Modulators of Lamin A Splicing; HeLa LMNA splicing GFP/RFP minigene ratio, 48 h; Potency, µM (top dose mostly 46.1 µM), inactives show at the top dose ratio change, negative = inhibition, most hits filed as inhibitors; 200,000 compounds, 0.01% hits; active means well fitted inhibition curve with a large enough effect in the signal ratio, with a control signal flat, not every such curve was filed as active; inconclusive means small, poorly fitted or top-dose-only effect, or effect the other way, or a change in a side signal; the % refers to the signal ratio; further: potency means the concentration at half of the fitted maximal effect
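Read-out is the ratio of GFP to DsRed2 object intensity, acquired by 488 nm laser-scanning cytometry on HeLa lamin A-EGFP minigene reporter cells. Compound incubation 48 hrs at 37 °C in Opti-MEM with 2% FBS; DMSO 0.5% final.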
Numbers without * were called inactive; ? = inconclusive; / = no result shown; ! = a repeat was not active; [ ] = dose if it differs, or a comment. Shown are actives, neighbours in structure and some others; about 10% of the full set was active somewhere. Unless noted, the call rests on the fitted dose curve; in most records, active means well fitted inhibition curve with a large enough effect (not every such curve was filed as active); inconclusive means small, poorly fitted or top-dose-only effect, or another doubt; inactive means no such curve, though single readings can be large or run the other way. Unless noted, on the % scale 0 is the no-effect control and ±100 the full control effect.

SMILES	HPGD block	ALDH1A1 block	Luc counter	PNC inhibitor	LMNA splice mod
O=C(Nc1ccccn1)C1CCN(S(=O)(=O)c2cccc3nonc23)CC1	-16%	28µM*	-4%	7	-1%
CC(C)CC(=O)c1c[nH]c(C(=O)NCC2CCCO2)c1 (centres undefined)	20µM*	?	1%	-4	0%
Cc1c(C)c2cc(Cl)c(OCc3nn[nH]n3)cc2oc1=O	/	?	/	-122*	7%
COc1ccc(CSc2nc3ncccc3[nH]2)cc1	/	/	/	/	-13%[46 µM]
COc1ccc2c(c1)OCC(Cc1ccc(OC)c(O)c1)C2=O (centres undefined)	?	-13%	-1%	/	/
Cn1c(SCC(=O)NCCN2C(=O)CSC2=O)nnc1-c1ccccc1	3%	9%	2%	-82*	-8%
CNC(=S)N/N=C(\C)c1ccc2c(c1)OCCO2	-11%	2.8µM*	10%	18	4%
Cc1cc(=O)c2c(O)c3c(O)cc(=O)c4c3c3c(cc(O)c1c23)C(C)(C)C=4O	-12%	1%	-2%	/	/
Cc1ccc(C(=O)CSc2n[nH]c(-c3ccco3)n2)cc1C	5µM*	?	3%	5	1%
N#Cc1cc([N+](=O)[O-])ccc1NCCN1CCOCC1	/	-2%	-1%	/	-6%[46 µM]
N#CC1=C(SCC(=O)Nc2ccc(C(=O)O)cc2)NC(=O)CC1c1ccco1 (centres undefined)	/	13µM*	/	/	30%[46 µM]
COc1ccc(C2C(C(=O)N3CCN(c4ccccc4)CC3)c3ccccc3C(=O)N2C)cc1OC (centres undefined)	-8%	?	7%	35	-7%
N#CCCCS(=O)(=O)c1nnnn1-c1ccc(Br)cc1	-10%	20µM*	1%	/	/
O=C(C1=C[C@@H](C2CCCCC2)C[C@@H](OCCCCO)O1)N1CCN(Cc2ccccc2)CC1	/	16µM*	/	/	/
CCOc1ccc(-c2nn[nH]n2)cc1	-14%	18%	-8%	28	8%
CCC(=O)N1CCN(c2ccccc2NC(=S)NC(=O)c2cccc([N+](=O)[O-])c2)CC1	/	14µM*	-2%	/	?
COCCNC(=O)c1nn2cccnc2c1Cl	?	4%	-3%	-8	14%
CN(C)/C=N/c1sc2c(c1C#N)CCCCC2	-24%	4µM*	0%	-11	?
N#Cc1cccc(NC(=O)N2CC3(CCN(C(=O)c4cc(C(F)(F)F)cc(C(F)(F)F)c4)CC3)C2)c1	-5%	-1%	0%	/	/
Cc1cccc(N(CC(N)=O)C2SC(=O)NC2=O)c1 (centres undefined)	-11%	2%	6%	-100*	?
c1cncc(-c2nc(-n3ccnc3)c3ccccc3n2)c1	/	6%	/	/	?
COc1cc(/C=C2\SC(c3ccc(C)cc3)=NC2=O)cc(OC)c1OC	?	?	2%	12	-16%
CCN(CC)Cc1cc(C(C)=O)ccc1OCC(C)C	-3%	1.1µM*	-1%	-24	3%
CCCCSc1cnn(-c2ccccc2)c(=O)c1SCCCC	-9%	7%	-1%	-81*	?
COc1nc(Cl)cn(-c2ccc(C)cc2)c1=O	-21%	?	12%	19	?
SMILES	HPGD block	ALDH1A1 block	Luc counter	PNC inhibitor	LMNA splice mod
COC(=O)c1ccccc1NC(=S)NC(=O)c1ccc2ccccc2c1	-14%	?	0%	15	-4%
COc1ccc(N(CC(=O)NC2CCCCC2)C(=O)CNC(=O)c2ccco2)cc1OC	-18%	2%	3%	-100*	-4%
COc1ccc(O)c(C(=O)c2cnc3c(c2)c(=O)[nH]c(=O)n3C)c1	28µM*	-5%	-1%	29	-6%
COc1ccc(CCn2c(=S)[nH]c3cc(C(=O)NCc4ccco4)ccc3c2=O)cc1OC	?	0.05µM*	5%	20	9%
Cc1cccc(N2CCN(C(=O)c3cc(S(=O)(=O)N4CCC(C)CC4)cn3C)CC2)c1C	/	/	/	/	-6%[46 µM]
CC(=O)OC[C@@H]1O[C@H](C/C=N\OCC[C@H]2C=C[C@H](OC(C)=O)[C@@H](COC(C)=O)O2)C=C[C@@H]1OC(C)=O	/	12%[13.5 µM]	/	/	/

Bioassay records (PubChem)
